AMA1-RON2 inh = AMA1-RON2 (P. falciparum) interaction inhibition; AlphaScreen AMA1-biotinylated RON2 peptide binding; Potency, µM (top dose mostly 58.2 µM), for the others: top-dose activity change, negative = inhibition, usual class: inhibitors; hit rate 0.2% among 360,000; AID 720542;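 also: potency is read from the fitted curve at half-maximal effect; 0% = vehicle wells and -100% = peptide control; nearly all actives have a fitted effect of over 45% in size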
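AMA1 (3D7) with his tag at 25 nM final met compounds first, then biotinylated RON2 peptide at 25 nM; detection used donor plus acceptor beads, 10 µg/mL apiece, read by AlphaScreen after 30 min at room temperature.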
Pf growth 48h = inhibits P. falciparum growth in the first generation, 48 h; hit rate 5.9% among 310,000; Potency, µM (doses to about 28.7 µM), inactives show at the highest dose activity change, negative = inhibition, hits mostly inhibitors; AID 504832; P. falciparum luciferase growth in erythrocytes, 48 h; also: potency is read from the fitted curve at half-maximal effect; % is scaled to controls: 0 for no effect and ±100 for the full control effect
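Parasite viability was followed by luminescence of a genomically integrated firefly luciferase. Cultures held 0.1% parasitemia at 2% hematocrit (final), incubated under 5% CO2 at 37 C.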
Pf growth 96h = P. falciparum growth inhibition at 96 hours | Potency, µM (titrated, usually from 28.7 µM), inactives show at the highest dose activity change, negative = inhibition, most hits filed as inhibitors | hit rate 6.9% among 320,000 | AID 504834 | P. falciparum luciferase reporter growth, 96 h; also: potency is read from the fitted curve at half-maximal effect; % is scaled to controls: 0 for no effect and ±100 for the full control effect
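96 h incubation, 37 C, 5% CO2, of luciferase-reporter P. falciparum-infected RBCs (2% hematocrit, 0.05% parasitemia final) with test compounds; endpoint luminescence.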
HCV inhibitor = inhibitors of hepatitis C virus infection; Huh7.5.1 HCVcc-Cre infection, luciferase reporter, 44 h; Potency, µM (series often up to 41.8 µM), inactives show at the highest dose activity change, negative = inhibition, usual class: inhibitors; hit rate 3.4% among 340,000; AID 651820; also: potency is read from the fitted curve at half-maximal effect; % is scaled to controls: 0 for no effect and ±100 for the full control effect
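Infectious HCVcc-Cre (~0.5 moi) was added to cells just after compound, with cells seeded 4 h earlier at 1,000 per well. Luciferase activity after 44 h culture reported infection; substrate was incubated 15 min at room temperature before reading.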
CHX counter = affects cycloheximide protein synthesis inhibition readout, counter-screen | cell reporter, cycloheximide protein synthesis inhibition counterscreen | max response, % | hit rate 12% among 300,000; in the data active = max response mostly above about 13%, no sharp cut-off; inactive = mostly below about 14%; also: read at 38.3 µM for the half of the compounds with a filed dose; 0% is about no effect
Shiga toxin inh = blocks Shiga toxin action in Vero cells; Vero cells, Shiga toxin protein synthesis inhibition reporter; inhibition, % at 38.7 µM; hit rate 9.2% among 290,000; in the data active = inhibition mostly above about 28%, no sharp cut-off; inactive = mostly below about 43%; also: 0% is about no effect
Active calls of the source: *; [ ] = remark or other dose. Compounds with a hit are over-represented: about 21% of the library has one in this group of screens. Unless noted, calls follow the shape of the dose curve; as a rule, active = well fitted curve in the direction sought with a large enough effect; inconclusive = small, poorly fitted or top-dose-only effect, or another doubt; inactive = no such curve, though single readings can be large; an effect the other way counts as inactive or inconclusive.

`O=C(CSc1nc2cc(Cl)ccc2o1)Nc1ccc(N2CCOCC2)cc1` gave AMA1-RON2 inh -5.2%, Pf growth 48h 31.9%, Pf growth 96h inconclusive, HCV inhibitor -7.6%, CHX counter 30.8* and Shiga toxin inh 71.7*.
`CCc1ccc(C(C(=O)NCc2ccc(F)cc2)N(C(=O)c2csnn2)C2CC2)cc1` (centres undefined) gave AMA1-RON2 inh -2.1%, Pf growth 48h inconclusive, Pf growth 96h 14.7%, HCV inhibitor 2.8%, CHX counter 7.0 and Shiga toxin inh -11.2.
Screening CCOC(=O)C1=C(C)NC(C)=C(C(=O)OCC)C1c1ccc([N+](=O)[O-])s1 returned AMA1-RON2 inh -7.8%, Pf growth 48h inconclusive, Pf growth 96h 13.1µM*, HCV inhibitor -28.3%, CHX counter 0.6 and Shiga toxin inh -1.8.
Screening CCOC(=O)c1c(NC(=O)CSc2nnc(C)c(=O)[nH]2)sc2c1CCCC2 returned AMA1-RON2 inh -3.2%, Pf growth 48h 12.6%, HCV inhibitor -10.3%, CHX counter -5.4 and Shiga toxin inh -7.4.
O=C1CCC(OCc2ccccc2)CCN1[C@H](CSc1ccccc1)Cc1ccccc1 (some centres undefined) was read as AMA1-RON2 inh 4.8%.
Cc1onc(-c2c(F)cccc2Cl)c1C(=O)Nc1cccc2nsnc12 was read as AMA1-RON2 inh 88.8%, Pf growth 48h inconclusive, Pf growth 96h inconclusive, HCV inhibitor 0.0%, CHX counter -3.8 and Shiga toxin inh -3.6.
Cc1ccc(S(=O)(=O)n2nc(OC(=O)c3ccccc3F)cc2N)cc1 was read as AMA1-RON2 inh 19.5%, Pf growth 48h 9.9%, Pf growth 96h 11.7µM*, HCV inhibitor 17.2%, CHX counter -1.8 and Shiga toxin inh -9.8.
Screening Cc1ccc(CN2C3=NCCN3c3ccccc32)cc1 returned AMA1-RON2 inh -4.5%, Pf growth 48h inconclusive, Pf growth 96h 5.2%, HCV inhibitor -23.1%, CHX counter -2.9 and Shiga toxin inh -10.3.
`CCCC(=O)Nc1nc(C)c(-c2csc(Nc3ccc(Cl)cc3)n2)s1` gave AMA1-RON2 inh 72.7%, Pf growth 48h 0.828µM*, Pf growth 96h inconclusive, HCV inhibitor -4.1%, CHX counter -1.0 and Shiga toxin inh 8.6.
For C=CCc1cc(/C=C2/NC(=O)NC2=O)cc(OCC)c1O the results were AMA1-RON2 inh 1.3%, Pf growth 48h -3.9%, Pf growth 96h 1.04µM*, HCV inhibitor -19.6%, CHX counter -1.3 and Shiga toxin inh 1.9.
Screening CCCS(=O)(=O)NC(=O)C1(C)CCCN(C(=O)c2cc(C)n(C(C)(C)C)n2)C1 (centres undefined) returned AMA1-RON2 inh -1.4%.
`N=c1c(C(=O)NCc2ccco2)cc2c(=O)n3ccccc3nc2n1CCc1ccccc1` gave AMA1-RON2 inh -8.2%, Pf growth 48h 0.928µM*, HCV inhibitor -23.4%, CHX counter 19.5 and Shiga toxin inh 35.4.
CC1(C)CC(=O)C=C(Nc2ccc3c(c2)OCCO3)C1 was read as AMA1-RON2 inh 0.7%, Pf growth 48h 25.5%, Pf growth 96h -1.9%, HCV inhibitor 1.7%, CHX counter 51.9* and Shiga toxin inh 50.2.
Screening CCC(CC)NC(=O)C1CC(=O)N(CCc2ccc(F)cc2)C1 (centres undefined) returned AMA1-RON2 inh -14.8%, Pf growth 48h 2.4%, Pf growth 96h 28.1%, HCV inhibitor 8.3%, CHX counter -2.4 and Shiga toxin inh 14.9.
`CC(=O)c1ccc(NS(=O)(=O)c2cccc(C(=O)Nc3ccccc3C(=O)O)c2)cc1` gave AMA1-RON2 inh -1.3%, Pf growth 48h 26.7%, Pf growth 96h 22.3%, HCV inhibitor 9.5%, CHX counter -1.7 and Shiga toxin inh -3.3.
Screening COc1cc(C(=O)Nc2ccc(C#N)cc2)c([N+](=O)[O-])cc1OC returned AMA1-RON2 inh -7.0%, Pf growth 48h 7.6%, Pf growth 96h 10.4µM*, HCV inhibitor 11.8%, CHX counter -0.8 and Shiga toxin inh 3.2.
CC(O)[C@@H](C(=O)N1CCNCC1)n1cc(CCCCN)nn1 (some centres undefined) was read as AMA1-RON2 inh 0.1%, Pf growth 48h 44.5%, Pf growth 96h 31.3%, HCV inhibitor inconclusive, CHX counter -2.5 and Shiga toxin inh -18.1.
For Cc1ccc(CNC(=O)CC2(CC3=NS(=O)(=O)c4ccccc4N3)CCCC2)cc1 the results were AMA1-RON2 inh -4.2%, Pf growth 48h inconclusive, Pf growth 96h 11.7µM*, HCV inhibitor 11.2µM*, CHX counter 8.5* and Shiga toxin inh 17.8.
CC(=O)N1c2ccc(S(=O)(=O)NCCC(=O)N(C)Cc3ccccc3)cc2CC1C (centres undefined) was read as AMA1-RON2 inh -1.7%, Pf growth 48h 1.1%, Pf growth 96h 7.38µM*, HCV inhibitor 13.6%, CHX counter -3.0 and Shiga toxin inh 8.9.
Screening COc1ccc(CC(=O)Nc2ccc3nc(SC)sc3c2)cc1OC returned AMA1-RON2 inh -4.4%, Pf growth 48h -18.4%, Pf growth 96h inconclusive, HCV inhibitor -28.7%, CHX counter -1.5 and Shiga toxin inh 41.5.
Screening O=C(N/N=C/c1ccc(Br)o1)c1cccnc1 returned AMA1-RON2 inh -1.0%, Pf growth 48h 4.4%, Pf growth 96h 20.7%, HCV inhibitor 5.4%, CHX counter 7.2 and Shiga toxin inh 0.1.
For CC(C)OC(=O)c1ccc(NC(=O)c2ccco2)cc1 the results were AMA1-RON2 inh -1.7%, Pf growth 48h -25.1%, HCV inhibitor inconclusive, CHX counter 46.1* and Shiga toxin inh 76.6*.
Screening CCN(CCNC(=O)C1CCN(S(C)(=O)=O)CC1)c1ccccc1 returned AMA1-RON2 inh 0.2%, Pf growth 48h -2.0%, Pf growth 96h 4.65µM*, HCV inhibitor 2.1%, CHX counter -0.9 and Shiga toxin inh -6.4.
Screening O=C(Nc1ccncc1)c1cccc2ccccc12 returned AMA1-RON2 inh -8.2%, Pf growth 48h inconclusive, Pf growth 96h inconclusive, HCV inhibitor inconclusive, CHX counter 15.2 and Shiga toxin inh 1.7.
For O=C(NC1CCCC1)c1ccc(Cl)c(S(=O)(=O)N2CCOCC2)c1 the results were AMA1-RON2 inh 8.7%, Pf growth 48h 4.65µM*, Pf growth 96h 8.9%, HCV inhibitor -9.9%, CHX counter -4.3 and Shiga toxin inh -4.4.

From PubChem BioAssay
